According to the supplement of paper PMC11417369:
± gives the standard deviation of the averaged measurements. In all, about 25,000 sequences were measured (“ln(normalized median fluorescence intensity)”: median about 8.9, highest 2% from about 10 on). The sample as a whole holds a higher share of the highest values than the screen did.

System: PfAP2-LT AP2 domain (GST-tagged)
Assay: gcPBM binding intensity (ln(normalized median fluorescence intensity)); higher = stronger DNA binding
Procedure, shortened: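 In this array assay, P. falciparum DNA-binding domains with a GST tag, expressed in E. coli, were applied for 1 h to primer-extended double-stranded 36-bp intergenic genomic probes and negative controls on an Agilent 4 × 180k array. Bound protein was visualised with Alexa488 anti-GST antibody at 488 nm. Binding intensity is the highest Masliner-normalised natural-log median intensity across replicate spots of either probe orientation.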

Sequence	gcPBM binding intensity (ln)
TAATATACATAATAATGTACATATTTTCATATATAC [XGTACX_site6913]	8.74 ± 0.35
ATATTTATGGAATATACACACATGTATAATTACATA [CACACA_site7045]	8.83 ± 0.4
TATATATTATGACCACCACACACCTATACGCATAAC [CACACA_site2447]	9.44 ± 0.085
AAAAAAAAAACAAATACACACGCACCCAAAAAAAAA [CACACA_site8166]	9.61 ± 0.18
GTTTGGTGGTGTTTTGGTACGTACGGGGGGGTATGT [XGTACX_site1983]	10.9 ± 0.18
AGCACAGACGGACACACACACATATATATATATATA [CACACA_site4341]	10.37 ± 0.085
AAAAAAAAAATATACACACACACATACACATAAATA [CACACA_site3808]	9.92 ± 0.21
CACACAAAGGAATATACACACATATTTATATTTATA [CACACA_site7841]	9.21 ± 0.44
ATATATATTTAAAGATGTACATAATGAAATGGTTAT [XGTACX_site4706]	9.01 ± 0.47
GGATTTTAATGAACACGTACATAAAATTAAATAAAT [XGTACX_site7023]	8.73 ± 0.45
TTTATTTATTAATACACACACACACCCAGACAAAAT [CACACA_site4292]	10 ± 0.099
TAAAAAAAAAAAAAAACACACATATAAATATATATA [CACACA_site1243]	8.56 ± 0.52
AAAGAATACATATATTGTACATATATATATACCGTT [XGTACX_site6250]	9.02 ± 0.45
TAAACATACCTATACACACACACACGCACACGCACA [CACACA_site6372]	10.22 ± 0.042
TATTTATTAAGACACACACACACACGCACAAAATAA [CACACA_site6254]	10.3 ± 0.33
CAGTGCCAAATTAGCACACACATATATACATGAATT [CACACA_site2814]	9.3 ± 0.38
ATATATATATAATTATATAAAATATATCATATGTTA [XGTACX_negctrl_site47]	8.53 ± 0.42
TATATATATATATATACATGCATCATTGTTCACCTT [TGCATGCA_site177]	10.2 ± 0.35
TTAAACTTGAAACACACACACACACCGATATAAAAA [CACACA_site4578]	10.06 ± 0.085
ATAATACGAATTTGTAGTACATTTATAATAACATGA [XGTACX_site2614]	8.65 ± 0.38
TATACAGATATATATACACACATATATATAAATACA [CACACA_site4383]	9.24 ± 0.39
TATACAGGAATATTTTTACACACTAATAATTATAAA [CACACA_site8477]	8.73 ± 0.5

Sequence	gcPBM binding intensity (ln)
TATTTATTAATATGTACACACATCAACCATATTAAC [CACACA_site7001]	9.04 ± 0.29
TACAAATATATATGCACACACATATCTGTATATGTG [CACACA_site5663]	9.58 ± 0.26
CATAATACAGATAACACACACAATTATACATAAAAT [CACACA_site5742]	9.59 ± 0.39
AAAGAAAGAAGACACACACACATATATAAATATCAA [CACACA_site7715]	9.88 ± 0.23
AACATACACATATACACACACACATATATACCTATA [CACACA_site6643]	10 ± 0.31
TAAATTATAATAAATACACACAAATTATAATTCTAT [CACACA_site3942]	8.79 ± 0.37
TATTTTTTTAATAACTGTACTTTTTTGTCAAATGGA [XGTACX_site4179]	8.32 ± 0.49
CAATAATATATATATTGTACATTTTTTTTTATTATT [XGTACX_site3149]	8.7 ± 0.38
AATTAAAAAAAATACACACACACATACCCATATATA [CACACA_site5767]	9.85 ± 0.28
ACACATACATATACATACACATTGTTTTCATGCATC [XGTACX_negctrl_site126]	9.2 ± 0.39
TAATGGAGAAAAAAAAAACACACGGTACATTCAAAG [CACACA_site3117]	9.01 ± 0.46
AAAATACACGCATACACACACACACCCACCCATATA [CACACA_site639]	10.4 ± 0.14
AATATAAATAAAAACACACACACACGGATATTTATA [CACACA_site7134]	10 ± 0.25
TGTTTATTACTCAGGTGTACTCAATTTTTTTTTTTT [XGTACX_site3470]	8.72 ± 0.47
ACTTGACACGGACACACACACATATATAAAAAAAAA [CACACA_site4576]	9.53 ± 0.51
AAAACACAAAAAAAATGTACACATATATATATATAT [XGTACX_site8509]	9.84 ± 0.12
AAAACAAATAGACACGCACACAAAAAAAAAAAAAAA [CACACA_site801]	9.38 ± 0.6
AAAAAAAAAAAAAAAACACACACAACACCCATACCT [CACACA_site9208]	9.92 ± 0.14
TACTGATCTTTCTAGGTGCGCTGCTACCATTATCGT [GTGCAC_site9538]	8.99 ± 0.49
TTATTATTCCCTCATTTTGTTACCATTATTTCAATT [CACACA_negctrl_site1023]	8.88 ± 0.54
AAAATTTTGGAACGTGCACACATATGTAATATATAT [CACACA_site9004]	9.32 ± 0.37
TAATTATGCGGACACACACACACACCCAACTAAAAA [CACACA_site5427]	9.9 ± 0.26
